Each structure is given as a SMILES string. Among all 52,000 compounds or so, about 1,700 (3.3%) were called active. The entries come from a sample that favours actives as a whole. Values without a mark were called inactive. Cut-off read from the data, not from the text of the source: active = survival mostly below about 52% (no sharp cut-off); inactive = mostly above about 56%.

This assay deals with Wild type. Kind of assay: growth inhibition of S. aureus wild type versus tarO mutant, primary screen, teichoic acid synthesis inhibitors, RN4220, OD600 (AID 463173). The following applies: S. aureus RN4220 wild type/DeltatarO growth, OD600, 18 h, active compounds read low, screened at 18.75 µg/mL (by protocol).
As for `Cc1ccc(C(C)C)c(OCCn2cc(C(=O)c3ccco3)c3ccccc32)c1`, the survival is 30%.
To `CN(C)c1ccc(CNC(=O)CN2C(=O)CCn3nc(-c4cn(C)c5ccccc45)cc32)cc1` belongs 53%.
In the case of `CCOc1ccc(-c2c(C)nn3c(C)c(C(=O)Nc4ccccc4C(=O)OC)cnc23)cc1OCC`, the survival is -6% (active).
To `CCS(=O)(=O)NCC(c1ccco1)N1CCN(c2ccccc2)CC1` (stereo not drawn) belongs 89%; to `O=C(NCc1ccccc1Cl)C1CCN(S(=O)(=O)c2ccc3c(c2)CCCN3C(=O)C2CCC2)CC1`, 80%; to `O=C(NCCc1ccccc1)c1ccc2c(c1)N(Cc1ccc(F)cc1)C(=O)CS2`, 88%.
The value for `CC1=C(c2ccc(C(C)C)cc2)S(=O)(=O)N=C1N1CCC(C(=O)NCCc2ccco2)CC1` was 1% (active); that for `COc1ccccc1NC(=O)c1ccc(COc2ccc(C)c(C)c2)o1` was 0% (active).
To `Cc1nn2c(C)c(C(=O)NCCc3ccccc3)cnc2c1-c1ccccc1` belongs 55%.
With `COc1cccc(CNC(=O)CN2C(=O)COc3ccc(S(=O)(=O)N4CCCCC4)cc32)c1`, the survival was 100%.
On to `Cc1ccc2c(c1)-c1ncc(C(=O)c3ccccc3O)cc1CO2`, for which the survival was -7% (active).
The value for `Cc1ccc(S(=O)(=O)NCC2CCC(C(=O)NCc3ccc(F)cc3)CC2)cc1` (stereo not drawn) was 75%; that for `Cc1ccc(-n2nnc(-c3nsc(NC(=O)c4ccccc4C)n3)c2C)cc1Cl` was 159%.
The value for `CCOc1ccccc1NC(=O)N1CCC(N2CCN(Cc3ccccc3)C(=O)C2=O)CC1` was 68%.
`CCn1c(=O)c2cc(C(=O)NCc3ccc(F)cc3Cl)sc2c2ccccc21`: the survival is 81%.
As to `Cc1cccc(-c2noc(CN(C(=O)COc3ccc(Br)cc3C)C(C)C)n2)c1`, the survival is 30%.
The value for `Cc1ccc(C)c(NC(=O)Nc2cccc(-c3cn4cccnc4n3)c2)c1` was 71%; that for `CCCCOc1ccc(Cn2c(=O)oc3ccc(C)cc32)cc1OC` was 49%; that for `COC(=O)c1ccccc1NC(=O)CSc1nnc2cc(C)c3cc(C)cc(C)c3n12` was 72%.
Regarding `COc1ccc(-c2nc(N)n(C(C)=O)n2)cc1`, the survival is 107%.
Regarding `Clc1cccc(CNc2ncnc3c2nc2n3CCCC2)c1`, the survival is 92%.
With `COc1cc(NC(=O)N2CCN(c3cc(-c4noc(C)n4)ccc3C)CC2)cc(OC)c1OC`, the survival was 14% (active).
Regarding `CCOc1ccc(CN2CCN(C(=O)c3ccco3)CC2)cc1`, the survival is 103%.
Consider `CC1=C(C(=O)NCc2cccc(F)c2)C2(CCCCC2)OC1=O`, for which the survival is 10% (active).
Take `CCOC(=O)c1cnc2c(C)c(Cl)ccc2c1Nc1ccc(N2CCOCC2)cc1`: the survival was 60%.
To `CCn1c2ccccc2c2cc(NC(=O)COc3cccc(C)c3)ccc21` belongs 34%; to `O=C(NCc1ccncc1)C1CCN(C(=O)c2cccc(Cl)c2)CC1`, 111%.
To `Cc1ccc(-c2nc(CCNC(=O)C(=O)Nc3c(C)cccc3C)cs2)cc1` belongs 0% (active); to `Cc1cc(C)cc(-n2c(SCC(=O)N3CCC(C)CC3)nc3c([nH]c4ccccc43)c2=O)c1`, -1% (active); to `Cc1cccc(-c2nc(SCCCOc3ccccc3Cl)n3[nH]c(=O)cc3n2)c1`, 65%.
In the case of `CCOc1cccc(C2c3c(-c4cc(C)ccc4O)n[nH]c3C(=O)N2Cc2ccco2)c1` (stereo not drawn), the survival is 27%.
The value for `CCOC(=O)CSc1ncnc2c1c(-c1ccccc1)cn2-c1ccc(OC)cc1` was 75%.
`Cn1cnc(S(=O)(=O)N2CCC(C(=O)NCc3ccccc3Cl)CC2)c1`: the survival was 128%.
`Cc1ccc(C)c(OCCn2c(C3CC(=O)N(Cc4ccc(F)cc4)C3)nc3ccccc32)c1` (stereo not drawn): the survival is -16% (active).
The value for `CCOc1ccc(C(=O)NCCS(=O)(=O)N2CCN(c3ccccc3F)CC2)cc1OCC` was 102%.
Take `Cc1ccc(Cl)cc1N1CCN(C(c2ccc(F)cc2)c2nnc(-c3ccccc3)o2)CC1` (stereo not drawn): the survival was 50%.
To `CCOc1ccc(NC(=O)CSc2ncc3c(n2)-c2ccccc2N(C)S3(=O)=O)cc1` belongs 78%; to `CCc1nnc(SCc2ccc(F)cc2Cl)c2cc3sccc3n12`, 93%; to `CCOc1ccc(-n2c(SCC(=O)Nc3cc(C)ccc3C)nc3c([nH]c4ccccc43)c2=O)cc1`, 59%.
The value for `CCCCN(CC)c1nc(-c2ccccc2F)nc2ccccc12` was 71%.
Take `Cc1cccc(N2CCN(C(=O)CCS(=O)(=O)c3ccc4c(c3)CC(=O)N4C)CC2C)c1` (stereo not drawn): the survival was -4% (active).
Take `O=C(CSc1ncc(CO)n1Cc1ccccc1)Nc1ccc(C(F)(F)F)cc1`: the survival was 120%.
The value for `COCCCn1c(=N)c(C(=O)NCc2cccnc2)cc2c(=O)n3cccc(C)c3nc21` was 74%.
As for `COc1ccc(C(=O)/C=C/c2cn(CC(O)CN3CCc4ccccc43)c3ccccc23)cc1` (stereo not drawn), the survival is 63%.
The value for `COc1ccc(C2=CC(c3cccc(C)c3)n3nnnc3N2)cc1` (stereo not drawn) was 71%.
The value for `CN(C)c1ccc(CNC(=O)C2CCN(c3nc4ccccc4[nH]3)CC2)cc1` was 45%; that for `CCOC(=O)C1CCCN(C(=O)c2ccc(C)c(NC(=O)c3nsc4ccccc34)c2)C1` (stereo not drawn) was 123%; that for `CCCCn1cc2c(c1-c1ccc(Cl)cc1)c(=O)n(C)c(=O)n2C` was 83%.
Turning to `Cc1ccc(-n2cccn2)cc1`, the survival is 113%.
As to `Cc1nn2c(=O)cc(COC(=O)c3ccccc3NC(=O)C(C)C)nc2s1`, the survival was 74%.
The value for `Cc1cc(Nc2ccccc2Cl)n2nc(-c3ccco3)nc2n1` was 78%; that for `CN1C(C(=O)NC(C)(C)C)=CC(c2ccc3c(c2)OCO3)=NS1(=O)=O` was 84%; that for `CCOc1ccc(CCNC(=O)c2ccc3c(c2)nc2n3CCOC2)cc1OCC` was 63%.
With `CNC(=O)N(O)C1N(c2ccccc2)C(=S)SC1(C)C` (stereo not drawn), the survival is 109%.
With `Cc1ccc(CNC(=O)CN2C(=O)CCc3cc(S(=O)(=O)N4CCCCC4)ccc32)cc1`, the survival was 91%.
The value for `COc1ccccc1-c1cc2nc(C)c(CCC(=O)NCc3cccc(Cl)c3)c(C)n2n1` was 112%.
For the compound `COc1ccc(NCc2cc3cc4c(cc3n(CC(=O)Nc3cc(C)cc(C)c3)c2=O)OCO4)cc1`, the survival was 60%.
As for `CCc1ccc(-n2nc(C)c3c(C(=O)Nc4cccc(C(F)(F)F)c4)cc(C)nc32)cc1`, the survival was -3% (active).
The value for `CCOc1ccccc1CNC(=O)C(CC)n1nc(C)c2c(C)n(-c3ccccc3)nc2c1=O` (stereo not drawn) was 88%; that for `Cc1cc2nsnc2c(S(=O)(=O)NCC(=O)O)c1C` was 99%; that for `COc1cccc(NC(=O)CSC2=Nc3ccccc3N=C(c3ccc(F)cc3)C2)c1` was 69%.
The value for `CC(C)N(C(=O)CSc1nc2ccc(Cl)cc2[nH]1)c1ccccc1` was 81%; that for `COc1ccccc1NC(=O)C1CCN(C(=O)c2ccccc2)CC1` was 94%; that for `CCOc1ccc(Cn2c(CNS(=O)(=O)c3ccc(CC)cc3)nc3cccnc32)cc1` was 69%.
To `Cc1cc(Cl)ccc1NC(=O)CN1C(=O)CSc2ccc(S(=O)(=O)N(C)C)cc21` belongs 68%.
As for `CCCCc1nn2c(=O)cc(COC(=O)C3CCCCC3)nc2s1`, the survival was 70%.
The value for `COc1ccc(N2CCN(C(=O)Cc3c(C(=O)O)c(C)cn3C)CC2)cc1` was 14% (active); that for `CCC(=O)N1CCc2cc(S(=O)(=O)NC(CC(C)C)C(=O)Nc3ccc(CC)cc3)ccc21` (stereo not drawn) was 84%; that for `CCn1cc(C(=O)NCCCOC(C)C)c(=O)c2cc(S(=O)(=O)N3CCOCC3)ccc21` was 131%.
As for `Cc1ccc(CSc2cn(CCNC(=O)c3cccs3)c3ccccc23)cc1`, the survival was 62%.
Regarding `COc1ccccc1CNC(=O)Cn1c(=O)nc(-c2ccccc2)c2ccccc21`, the survival is 67%.
To `CC(C)CCNC(=O)c1ccc2c(c1)N(Cc1cccc(Cl)c1)C(=O)c1ccccc1S2` belongs 70%.
As to `COCCCNC(=O)C1CCN(c2ncnc3c2nc2n3CCCCC2)CC1`, the survival was 89%.
To `COc1ccc(NC(=O)CSc2ncc3c(n2)-c2ccccc2N(Cc2ccc(C)cc2)S3(=O)=O)cc1Cl` belongs 134%.
As for `CCN(C(=O)CCc1nc(-c2ccc(C)cc2)no1)c1cc(C)ccc1C`, the survival is 0% (active).
To `CCCCCn1c(NCc2ccc(OC)cc2)nc2ccccc21` belongs -2% (active).
To `Cn1c(C=Nc2ccc(Cl)cc2)nc2ccccc21` belongs 111%.
The value for `COc1ccc2cc(CNc3ccc(C)cc3)c(=O)n(CC(=O)Nc3cccc(Cl)c3C)c2c1` was 73%; that for `O=C(CC1(O)C(=O)N(Cc2ccccc2)c2ccc(Br)cc21)c1ccccc1` (stereo not drawn) was 30%.
With `COC(=O)c1c(SC)nc2ccccc2c1OCc1ccc(C)cc1`, the survival is 75%.
The value for `COc1cc(Cn2c(=O)sc3ccccc32)ccc1OCCC(C)C` was -4% (active).
To `COc1ccc(CN2C(=O)N(c3cccc(C)c3)C(=O)C2CC(=O)Nc2ccc(F)cc2)cc1OC` (stereo not drawn) belongs 73%; to `CCOC(=O)Cn1c(=O)sc2ccccc21`, 116%.
Consider `COc1ccccc1N1CCN(c2nc3ccc(C)cc3nc2-n2nc(C)cc2C)CC1`, for which the survival is 0% (active).
On to `CC(C)CCOc1ccccc1Cn1c(=O)sc2ccccc21`, for which the survival is -1% (active).
The value for `CCOc1ccc(C(=O)Nc2nnc(SCc3cc(=O)n4ccccc4n3)s2)cc1` was 69%.
In the case of `COc1cc2ccccc2cc1C(=O)Nc1ccc2oc(-c3cccc(C)c3)nc2c1`, the survival was 6% (active).
Take `Cc1ccc2c(c1)c1c(c(=O)n(-c3ccccc3C)c(=O)n1CC(=O)NCC1CCCO1)n2C` (stereo not drawn): the survival is 66%.
On to `CCOC(=O)c1ccc(CN(Cc2ccc(Br)cc2)S(=O)(=O)c2cccc(C(F)(F)F)c2)cc1`, for which the survival was 72%.
The value for `Cc1ccccc1CCNC(=O)c1cc2cc(S(=O)(=O)N3CCCCC3)ccc2n1C` was -3% (active); that for `COc1ccc(OCC(=O)NCc2ccc3c(c2)CCN3C(=O)c2cccc(C)c2)cc1` was 72%.
To `CC(=O)NCCNc1nc2c(-c3ccc(C)cc3)nnn2c2ccccc12` belongs 82%.
Take `CN(C)c1ccc(/C=C(\C#N)c2nc(-c3ccc(Cl)c(Cl)c3)cs2)cc1`: the survival was 89%.

The record behind these values is PubChem BioAssay AID463173 (ICCB-Longwood Screening Facility, Harvard Medical School, 2010).
